# Experimental data: PubChem BioAssay AID1508625 (Wald Lab, School of Medicine, Case Western Reserve …, 2021)
# Test: enhancers of NK cell killing of ovarian tumor cells, primary screen, imaging, OVCAR3, primary NK cells, calcein-AM imaging (AID 1508625);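 further: compound given to NK cells 16 h before adding targets at 1.5 to 1 ratio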
# Settings: OVCAR3 lysis by primary NK cells, at 5 µM; z-score: measured here: robust Z-score, single-point normalisation
SMILES,"corrected activity, negative = more killing [%]",z-score
O=C(Cn1cnc2ccccc2c1=O)NCCC(=O)NC1CCCCCC1,-3.69,-1.17
Cc1ccc(C(=O)CC2(O)C(=O)N(C(C)C)c3ccccc32)c(C)c1 (configuration not stated),-3.79,-1.13
N#CCCCSc1nnnn1-c1ccccc1,-7.28,-2.25
O=[N+]([O-])c1ccc(OCCCN2CCNCC2)cc1,-3.62,-2.02
COc1ccccc1CNCc1ccccn1,-2.41,-0.766
O=C(Oc1cccc(NC(=O)c2ccccc2Cl)c1)c1ccc(Cl)c(S(=O)(=O)N2CCCCC2)c1,-3.19,-1.2
Cc1ccc(NC(=O)c2cc(S(=O)(=O)NCCc3ccccc3)ccc2F)cc1F,-5,-1.35
CC(C)CCNC(=O)c1c[nH]c2ccc(S(=O)(=O)N3CC(C)CC(C)C3)cc2c1=O (configuration not stated),-3.33,-1.21
CCOc1cc(C2Nc3ccccc3NC3=C2C(=O)CC(C)(C)C3)ccc1OC(C)=O (configuration not stated),0.693,0.309
CN(C)c1ccc(C=C(C(=O)c2ccccc2)c2nc3ccccc3[nH]2)cc1,-1.99,-1.03
O=C(Nc1nc(-c2ccc([N+](=O)[O-])cc2)cs1)c1ccccc1F,-1.2,-0.252
N#Cc1cc2c(N)c(C(=O)Nc3ccccc3Oc3ccccc3)sc2nc1N,0.0831,0.0248
CCc1ccccc1N1C(=O)C2C(c3ccc(Br)cc3)OC3(C(=O)c4ccccc4C3=O)C2C1=O (configuration not stated),0.455,0.141
O=[N+]([O-])c1ccc(N2CCCCC2)cc1NCCc1ccccc1,-2.78,-0.86
CSC1CCCCC1(O)CSc1nc2ccccc2o1 (configuration not stated),-4.44,-1.67
COc1ccccc1C(=O)N1CCN(S(=O)(=O)c2ccc(C)cc2)CC1,-3.03,-1.35
COc1ccc(C)cc1NC(=O)c1cc(S(=O)(=O)NC2CCCCC2C)ccc1F (configuration not stated),-0.89,-0.24
COC(=O)c1cc(NC(=O)c2cc3nc(-c4ccc(Cl)cc4)cc(C(F)(F)F)n3n2)cc(C(=O)OC)c1,-8,-2.54
Cc1cc(NC(=O)CSc2nc3ccc(Br)cc3c3nc4ccccc4n23)no1,-5.14,-1.36
CCOC(=O)C1=C(N)OC2=C(C(=O)CC(C)(C)C2)C1c1ccccc1[N+](=O)[O-] (configuration not stated),-1.89,-0.587
O=C1OC(c2cccc(Cl)c2)=NC1=Cc1ccc(Br)o1,-4.19,-1.78

SMILES,"corrected activity, negative = more killing [%]",z-score
O=C(NCCc1ccccc1Cl)C1CC(=O)N(C2CCCCC2)C1 (configuration not stated),-2.73,-1.04
O=c1cc(O)c2c(n1-c1ccccc1)CCCC2,-7.04,-2.18
COc1ccccc1OCC(=O)N=Nc1c(O)[nH]c2c(C)cc(Br)cc12,-2.87,-1.13
CCC(Cc1ccccc1)NS(=O)(=O)c1ccc(F)c(C(=O)Nc2ccc(C)c(F)c2)c1 (configuration not stated),-2.04,-0.551
O=C(c1cccc(NS(=O)(=O)Cc2ccccc2)c1)N1CCOCC1,-1.7,-0.945
CCN(CC)c1ccc(C=NS(=O)(=O)c2ccc(C)cc2)cc1,-5.15,-2.76
Cc1nnc(NC(=O)CSc2nc3c(c(=O)n2-c2ccccc2)SCC3)s1,-0.367,-0.0912
CCOc1cc(C=c2sc3nc4ccccc4n3c2=O)ccc1O,-2.97,-1.26
Cc1onc(-c2ccccc2)c1C(=O)Nc1cccc(Br)c1,-5.57,-1.98
CCC(=O)Nc1ccccc1C(=O)C(=O)Nc1ccccc1,-1,-0.557
Cc1ccccc1C(=O)N1N=C(c2ccc(F)cc2)CC1(O)C(F)(F)F (configuration not stated),-4.55,-2.44
c1ccc2nn(C34CC5CC(CC(C5)C3)C4)nc2c1,-1.32,-0.685
CCOC(=O)c1c(NC(=O)c2cc([N+](=O)[O-])ccc2N2CCCCCC2)sc2c1CCCC2,-2.4,-0.744
COc1cccc(NS(=O)(=O)c2ccc3c(c2)[C@H]2C=CC[C@H]2[C@@H](c2ccccc2Cl)N3)c1,-8.83,-2.64
COc1ccc(Cn2c(=S)[nH]c3cc(C(=O)N4CCCCC4)ccc3c2=O)cc1,-8.39,-2.67
CCCC12CN3CC(C)(CN(C1)C(=O)c1ccccc1C3=O)C2=O,-4.81,-1.98
CCC(=O)NC(Nc1ccccc1Cl)(C(F)(F)F)C(F)(F)F,-0.701,-0.276
Cc1noc(C)c1S(=O)(=O)Nc1ccc(C(=O)Nc2cccc(Cl)c2)cc1,-7.43,-1.82
CCCSc1nc2c([nH]c3ccccc32)c(=O)n1-c1ccc(OC)cc1,-5.59,-1.39
O=C(CSc1nc2cc3c(cc2c(=O)n1Cc1ccco1)OCO3)NCc1ccccc1,-4.67,-1.24
